Assay outcomes deposited in PubChem by National Center for Advancing Translational Sciences (NCATS).
GLP-1R inv ag: acts as inverse agonist at human GLP-1 receptor. 410,000 tested, 1.6% active. Potency, µM (doses to about 38.3 µM), inactives show at the highest dose activity change, negative = inhibition, actives largely listed as inhibitors. P43220. HEK293 GLP-1R CRE-luciferase, luminescence, 24 h; GLP-1R form is constitutively active; further: on the % scale 0 is the no-effect control and ±100 the full control effect; nearly all actives have a fitted effect of over 55% in size
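Assay principle: reduced luminescence from a cAMP-responsive reporter in HEK293 cells co-expressing a constitutively active GLP-1R. Conditions: 24 hr compound incubation, 37 deg C, 5% CO2.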
GLP1R ag: activates the human GLP-1 receptor; P43220; HEK293 GLP-1R CRE-luciferase, luminescence, 4-6 h; cells express a hypersensitive GLP-1R form; Potency, µM (series often up to 45.6 µM), for the others: top-dose activation, most hits filed as activators; 380,000 tested, 0.007% active; AID 624172; further: % of control where 0% means no effect
Gal4-VP16 FLuc: inhibits Gal4-VP16 luciferase reporter, ROR gamma counter-screen; Drosophila S2 Gal4-VP16 UAS-luciferase, luminescence, 20 h; Potency, µM (titrated, usually from 53.6 µM), for the others: at the highest dose activity, negative = inhibition, actives largely listed as inhibitors; 310,000 tested, 3.5% active;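 further: Gal4-VP16 expression switched on by copper sulfate through the metallothionein promoter; on the % scale 0 is the no-effect control and ±100 the full control effect; nearly all actives have a fitted effect of over 50% in size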
HEK293 tox: cytotoxicity in counter-screen for GLP-1R inverse agonists; HEK293 cAMP-luciferase reporter cells, luminescence, 24 h; Potency, µM (titrated, usually from 38.3 µM), for inactives: top-dose activity change, negative = inhibition, hits mostly inhibitors; 410,000 tested, 0.13% active; AID 624418;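 further: loss of luciferase light is scored as toxicity; on the % scale 0 is the no-effect control and ±100 the full control effect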
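Step one: seed cells (200 cells/uL, DMEM with 10% Nu serum, 1% pen-strep). Step two: 12-hour incubation at 37 deg C. Step three: pin 23 nL compound, incubate 24 hr. Step four: add luciferase reagent, read luminescence 12 min later.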
RORg inh: blocks mouse ROR gamma transcriptional activity; P51450; Drosophila S2 Gal4-RORgamma UAS-luciferase reporter, 20 h; 310,000 tested, 5.4% active; Potency, µM (series often up to 53.6 µM), inactives show top-dose activity change, negative = inhibition, most hits filed as inhibitors; further: on the % scale 0 is the no-effect control and ±100 the full control effect; nearly all actives have a fitted effect of over 60% in size
Target sequence (P51450 whole entry, looked up, the tested form may be a part): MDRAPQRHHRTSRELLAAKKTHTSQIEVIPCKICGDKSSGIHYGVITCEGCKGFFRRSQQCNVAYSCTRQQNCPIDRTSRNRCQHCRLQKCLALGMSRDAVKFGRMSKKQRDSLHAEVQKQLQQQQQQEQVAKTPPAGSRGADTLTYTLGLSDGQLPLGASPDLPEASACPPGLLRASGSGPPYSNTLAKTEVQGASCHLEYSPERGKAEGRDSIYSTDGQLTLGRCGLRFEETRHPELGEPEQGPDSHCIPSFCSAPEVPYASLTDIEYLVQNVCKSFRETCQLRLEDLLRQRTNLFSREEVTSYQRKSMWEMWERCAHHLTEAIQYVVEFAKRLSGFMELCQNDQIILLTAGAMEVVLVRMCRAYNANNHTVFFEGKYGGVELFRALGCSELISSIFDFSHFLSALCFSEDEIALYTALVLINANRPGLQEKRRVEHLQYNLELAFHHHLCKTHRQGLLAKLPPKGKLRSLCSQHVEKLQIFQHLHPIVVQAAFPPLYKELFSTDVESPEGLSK
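Stably transfected Drosophila Schneider cells are the test system, with ROR gamma fused to Gal4 and luciferase under UAS control; luminescence is read after 20 hr of 700 uM copper sulfate induction at ambient temperature.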
Numbers without * were called inactive; ? = inconclusive; nt = no result given; [ ] = remark or other dose. Sampled rows, rich in hits. Any-hit rate of the full collection: about 5.9%. The call rests on the fitted dose curve; in most records, active means well fitted curve in the direction sought with a large enough effect; inconclusive means small, poorly fitted or top-dose-only effect, or another doubt; inactive means no such curve, though single readings can be large; an effect the other way counts as inactive or inconclusive. Potency means the concentration at half of the fitted maximal effect.

SMILES | GLP-1R inv ag | GLP1R ag | Gal4-VP16 FLuc | HEK293 tox | RORg inh
Cc1noc(C)c1-c1ccc2ncnc(NCc3ccc(-c4ccccc4)cc3)c2c1 | nt | nt | 1% | nt | ?
CCCSc1nc(C)cc(C)c1S(=O)(=O)c1ccccc1C | 8.9µM* | 11% | -20% | 85% | -6%
CC1(C)Cc2c(c(N3CCOCC3)nc3snc(Br)c23)CO1 | 41% | 4% | 3% | -12% | -38%
CCc1cc2ccc(OC)cc2nc1SCC(=O)NNC(=O)c1ccco1 | 1% | 24% | -1% | -7% | 18µM*
COC(=O)[C@H](COC(C)(C)C)NC(=O)O[C@H]1C(=O)c2ccc(OC)cc2O[C@@H]1c1ccc2c(c1)OCO2 | nt | nt | 4% | nt | 12%
O=c1c2ccc(Cl)cc2[nH]c(=S)n1CCCN1CCOCC1 | -4% | 7% | ? | ? | 7.9µM*
CCCc1noc(-c2ccc(N3CCCCC3)c([N+](=O)[O-])c2)n1 | ? | nt | nt | -7% | nt
CCOc1ccc(-n2ccnc2SCC(=O)Nc2cccc3ccccc23)cc1 | 1% | nt | nt | -2% | nt
COc1ccccc1/C=C/C=N/n1c(-c2cc(C)[nH]n2)n[nH]c1=S | 27% | -3% | ? | 11% | ?
Cc1cc(C)n(-c2nc3ccccc3nc2N2CCCCCC2)n1 | 6.3µM* | 1% | -12% | 50% | 11µM*
Oc1c(C(c2cccs2)N2CCN(c3ccccc3)CC2)ccc2cccnc12 (centres undefined) | nt | nt | 7.9µM* | nt | 5µM*
Cc1ccc(NC2=C/C(=N/S(=O)(=O)c3cccs3)c3ccccc3C2=O)cc1 | ? | -1% | 6.3µM* | ? | 10µM*
CC(=O)c1ccc(N2CCN(C(=O)c3ccc(Cn4c(=O)[nH]c5ccccc5c4=O)cc3)CC2)cc1 | -4% | nt | nt | 0% | nt
CCn1ccc2cc(S(=O)(=O)N3CCCN(C(=O)Nc4ccc(C)cc4)CC3)ccc21 | -23% | -4% | nt | -10% | nt
O=C(NC(=S)Nc1cccc(Cl)c1N1CCCCC1)c1cccs1 | ? | 2% | ? | ? | 0.71µM*
O=C(CNC(=O)c1ccc2c(c1)OCCO2)N/N=C/c1cccc(Br)c1 | -22% | 5% | -19% | -4% | 30%
CN1CCCC2(CCN(C(=O)c3cccn3C)CC2)C1 | nt | nt | 3% | nt | -6%
Cc1ccccc1NC(=S)NN1CCN(C)CC1 | 22% | -12% | 0% | -9% | -27%
Cc1cc(SCC(=O)NCCC2=CCCCC2)nc2ccccc12 | 0% | 1% | 6.3µM* | 14% | ?
CC(C)OC(=O)[C@@H]1CC[C@H](C)[C@@H](CCC[C@@H]2CC=C[C@H](CC#N)O2)O1 | nt | nt | 4% | nt | ?
CC1CCN(S(=O)(=O)c2ccc3c(c2)N(CC(=O)O)C(=O)CO3)CC1 | 3% | nt | nt | 3% | nt
Cc1cc(-c2n[nH]c(=S)n2/N=C/c2ccc(C)s2)n[nH]1 | 10% | -2% | -9% | 0% | -36%
CN(Cc1nc2ccccc2c(=O)[nH]1)Cc1nc2ccsc2c(=O)[nH]1 | -18% | 6% | 5µM* | 13µM* | 0.4µM*
CCCn1c(/C=C/c2ccccc2)nc2ccccc21 | ? | 2% | ? | -3% | 5.6µM*
COC(=O)c1sccc1NC(=O)CSc1ccc(Cl)cc1 | 0% | 18% | 1% | -1% | -6%
SMILES | GLP-1R inv ag | GLP1R ag | Gal4-VP16 FLuc | HEK293 tox | RORg inh
Cc1ccc(C(=O)NC(=S)Nc2ccc(N3CCN(C(=O)c4ccco4)CC3)cc2)cc1 | 12% | -10% | 5.6µM* | 3% | 13µM*
Cc1cc(C)c(S(=O)(=O)N/N=C/c2ccc([N+](=O)[O-])o2)c(C)c1 | 9% | -2% | 20µM* | -6% | ?
CC(NC(=O)Cn1c(=O)oc2cc(S(=O)(=O)NCc3ccccc3)ccc21)c1ccccc1 (centres undefined) | ? | nt | nt | -8% | nt
COc1cc(OC)c(NC(=O)Nc2c(C)n(C)n(-c3ccccc3)c2=O)cc1Cl | 2% | nt | nt | -4% | nt
CCN1C(=O)/C(=C/c2ccc(C)s2)NC1=S | 3% | -4% | ? | -17% | 18µM*
COc1ccc(NC(=O)C(=O)Nc2cccc3cccnc23)c(OC)c1 | -12% | 11% | 2.5µM* | 1% | 1.4µM*
CCCN(CCC)C(=O)c1ccc2c(=O)n(Cc3ccco3)c(=S)[nH]c2c1 | ? | 11% | ? | 3% | 3.2µM*
CCOc1ccc(/C=N/Nc2cc(N3CCOCC3)ncn2)c(O)c1 | ? | 6% | nt | -3% | nt
Cc1cc(C)cc(-n2ccnc2SCC(=O)Nc2ccc(C)c(Cl)c2)c1 | 8.9µM* | -1% | nt | 1% | nt
Cc1ccc(-c2nc(N3CCN(C)CC3)c3ccccc3n2)cc1 | ? | -2% | 1% | 5% | -1%
CCN(C(=O)CSc1nc2ccccc2n1CC(=O)N1CCCC(C)C1)c1ccccc1 (centres undefined) | -10% | nt | nt | 7% | nt
O=C1[C@@H]2[C@H]3[C@H](O)[C@H](O)C/C(=N/OCc4ccccc4)[C@@H]3CC[C@H]2C(=O)N1c1ccc(F)cc1F | nt | nt | 1%[10 µM] | nt | 14%[10 µM]
Cc1nc(NC(=O)CSc2cc(C)c3ccccc3n2)c(Cl)cc1Cl | -21% | 5% | ? | 18% | 2.5µM*
COc1ccc(NC(=O)NCCC2=CCCCC2)cc1 | 3% | 8% | -5% | -17% | -1%
CN(C)S(=O)(=O)c1ccc(NC(=S)NC(=O)Cc2ccccc2)cc1 | 18% | 7% | 10% | -3% | -18%
CC(C)NC(=S)N/N=C/c1cccs1 | ? | -1% | 1.1µM* | ? | 0.79µM*
COc1ccc(N=c2scc(-c3ccc(S(=O)(=O)N4CCOCC4)cc3)n2CCCO)cc1 | nt | nt | 5.6µM* | nt | ?
C[C@@H]1[C@@H](Sc2ccccc2)CC(=O)O[C@@H]1c1ccc(-c2ccccc2)cc1 | ? | -2% | -29% | -44% | -42%
CCn1cnc2c(=O)oc3ccc(S(=O)(=O)N4CCN(c5cc(C)ccc5C)CC4)cc3c21 | 5% | nt | nt | -8% | nt
COCCNC(=S)N/N=C(\C)c1ccc(OC(F)F)cc1 | ? | 20% | 7.9µM* | ? | 2.2µM*
Fc1ccccc1 | nt | nt | -6% | nt | -6%
CCN1CCN(C(=O)c2cc(COc3ccc4ncccc4c3)on2)CC1 | 4% | 0% | ? | -1% | -44%
O=C1C(=O)N(C2CCN(C(=O)c3ccc(Cl)cc3)CC2)CCN1Cc1ccc(F)cc1 | 0% | nt | nt | -11% | nt
N#Cc1c(F)cccc1N1CCN(Cc2ccc3c(c2)OCO3)CC1 | 11µM* | 15% | -20% | -12% | 39%
Cc1nc(SCC(=O)NC(C)(C#N)C2CC2)c2c(-c3cccs3)csc2n1 (centres undefined) | 6.3µM* | 3% | ? | -19% | ?
